Test results from PubChem BioAssay (EPA / NIEHS).
Activity calls are given as the source filed them. Rule for the calls: active = hit-call score of the fitted dose curve at least 0.9, where 1 is the maximum; inactive = score below 0.9.

read-out: Monokine induced gamma interferon (MIG), CXCL9 (gene 4283); assay: BSK_hDFCGF_MIG: BioMAP Diversity Plus: hDFCGF Assay for Monokine induced gamma interferon (MIG) Biomarker Activity (AID 2283063); details: primary human foreskin fibroblasts; actives raise or lower the signal
Procedure: BSK_hDFCGF is a cell-based, multiplexed-readout assay that uses foreskin fibroblast, a human skin primary cell, with measurements taken at 24 hours after chemical dosing in a 96-well plate.BSK_hDFCGF_MIG is an assay component measured in the BSK_hDFCGF assay. It measures MIG antibody related to regulation of gene expression using ELISA technology.Data from the assay component BSK_hDFCGF_MIG was analyzed into 1 assay endpoint. This assay endpoint, BSK_hDFCGF_MIG, was analyzed with bidirectional fitting relative to DMSO as the negative control and baseline of activity. Using a type of binding reporter, gain or loss-of-signal activity can be used to understand changes in the signaling as they relate to the gene CXCL9. Furthermore, this assay endpoint can be referred to as a primary readout, because this assay has produced multiple assay endpoints where this one serves a signaling function. To generalize the intended target to other relatable targets, this assay endpoint is annotated to the cytokine intended target family, where the subfamily is chemotactic factor.
The levels of cell surface (or secreted, indicated by the prefix "s") biomarker endpoints were measured by ELISA. Overt cytotoxicity to cells in confluent adherent cultures (all systems other than the BT system) was assessed by measuring total protein levels using sulforhodamine B (SRB) staining in parallel cultures at the time of biomarker measurements, indicated as SRB endpoints. For proliferation assays for adherent cell types, individual cell types are cultured at sub-confluence and relative cell numbers quantified by SRB staining at time points optimized for each system (48 h: 3C and CASM3C systems; 72 h: BT and HDF3CGF systems; 96 h: SAg system). SRB was performed by staining cells with 0.1% SRB after fixation with 10% TCA and reading wells at 560 nm.Viability and proliferation of PBMC (T cells) was quantified by Alamar Blue reduction for the SAg and BT systems. For PBMC viability (referred to as PBMC Cytotoxicity within the assay endpoint names), cells were plated (75,000/well in a 96-well plate) and then chemical samples added for 1 h before addition of activators, SEB and TSST-1 (20 ng/mL final concentration each). Cells were incubated for 90 h. Then, Alamar Blue (20 uL/well) (Invitrogen, Cat DAL1100) was added for 6 h, and the plates were read with a fluorescence microplate reader at 546/580 nm (excitation/emission). For PBMC proliferation, cells were plated and activated as above but incubated for only 16 h prior to addition of Alamar Blue. Plates were read after 6 h.

| Structure (SMILES) | outcome | AC50 |
| --- | --- | --- |
| Nc1ccc(N)cc1 | inactive |  |
| O=S(=O)(c1ccc(Cl)cc1)c1cc(Cl)c(Cl)cc1Cl | inactive |  |
| CCCCCCCCCCCCc1cccc(S(=O)(=O)O)c1 |  | 27.6 µM (active) |
| OC(Cc1ccccc1Cl)(Cn1[nH]cnc1=S)C1(Cl)CC1 (stereo not given) |  | 33.3 µM (active) |
| Cc1c([N+](=O)[O-])c(C)c([N+](=O)[O-])c(C(C)(C)C)c1[N+](=O)[O-] | inactive |  |
| c1ccc2sc(SNC3CCCCC3)nc2c1 | inactive |  |
| COc1ccccc1N | inactive |  |
| CCOC(=O)C(SP(=S)(OC)OC)c1ccccc1 (stereo not given) | inactive |  |
| CC(C)O.CC(C)O.OCCN(CCO)CCO.OCCN(CCO)CCO.[Ti] |  | 30.6 µM (active) |
| CCOP(=S)(OCC)OP(=S)(OCC)OCC | inactive |  |
| CN(C)C(=S)S |  | 21.6 µM (active) |
| CC(C)=CC1C(C(=O)OCc2cccc(Oc3ccccc3)c2)C1(C)C (stereo not given) | inactive |  |
| O=[N+]([O-])c1ccc(Nc2ccccc2)cc1 | inactive |  |
| Cc1ccccc1OP(=O)(Oc1ccccc1)Oc1ccccc1 |  | 20 µM (active) |
| CC(C)N(C(=O)CCl)c1ccccc1 |  | 3.85 µM (active) |
| OC(Cc1ccccc1Cl)(Cn1cncn1)C1(Cl)CC1 (stereo not given) | inactive |  |
| Nc1c(Oc2ccccc2)cc(O)c2c1C(=O)c1ccccc1C2=O |  | 15.6 µM (active) |
| [Cl][Sn]([c]1ccccc1)([c]1ccccc1)[c]1ccccc1 |  | 0.0855 µM (active) |
| Cc1cccc(OP(=O)(Oc2cccc(C)c2)Oc2cccc(C)c2)c1 | inactive |  |
| CCC(C)(C#N)N=NC(C)(C#N)CC (stereo not given) | inactive |  |

| Structure (SMILES) | outcome | AC50 |
| --- | --- | --- |
| CCCCOC(=O)COC(=O)c1ccccc1C(=O)OCCCC | inactive |  |
| O=C(O)C1(c2ccc3c(c2)OC[C@H](Cc2ccc(-c4ccccc4)cc2)[C@H]3O)CCCC1 |  | 12.8 µM (active) |
| Cc1cc(Cl)ccc1N | inactive |  |
| Oc1c(Cl)cc(Cl)cc1Cl | inactive |  |
| OCCCCO | inactive |  |
| Cc1cc(C)cc(C)c1 | inactive |  |
| c1ccc(-c2cccc(-c3ccccc3)c2)cc1 | inactive |  |
| Oc1c(Br)cc(Br)cc1Br | inactive |  |
| CCOP(=O)(OCC)OC(=CCl)c1ccc(Cl)cc1Cl |  | 30.7 µM (active) |
| Cc1ccc(OP(=O)(Oc2ccc(C)cc2C)Oc2ccc(C)cc2C)c(C)c1 | inactive |  |
| N#CCCC(Br)(C#N)CBr (stereo not given) |  | 6.19 µM (active) |
| Cc1ccc2nc3sc(=O)sc3nc2c1 |  | 7.3 µM (active) |
| O=C(CCl)NCO | inactive |  |
| O=[N+]([O-])c1cccc2ccccc12 | inactive |  |
| Oc1ccc(Cc2ccc(O)cc2)cc1 | inactive |  |
| O=C(N[C@H]1CN2CCC1CC2)c1ccc2c(c1)OCCO2 | inactive |  |
| O=S(=O)(C(Cl)(Cl)Cl)C(Cl)(Cl)Cl |  | 2.36 µM (active) |
| CCOP(=O)(OCC)SCCSCC | inactive |  |
| C#CCOC(=O)/C=C(C)/C=C/CC(C)CCCC(C)C (stereo not given) | inactive |  |
| N#Cc1cccnc1 | inactive |  |
